Results as given in PubChem BioAssay AID652104 (National Center for Advancing Translational Sciences (NCATS), 2013).
About 7,200 (1.8%) of roughly 410,000 compounds were called active. Not shown: some 7% with an inconclusive outcome. For the sample, actives were picked, then their nearest neighbours and some compounds at random. Values without a mark were called inactive. The call rests on the fitted dose curve; in most records, active means well fitted activation curve with a large enough effect; inconclusive means small, poorly fitted or top-dose-only effect, or another doubt; inactive means no such curve, though single readings can be large or run the other way.

Test: qHTS of TDP-43 Inhibitors; further: nearly all actives have a fitted effect of over 50% in size; on growth rescue (activation): % of control where 0% means no effect
Conditions: TDP-43 expressing yeast growth rescue, BacTiter-Glo, 24 h; series mostly up to 46.1 µM; growth rescue (activation): at the top concentration
Outline: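 Yeast expressing TDP-43 (pregrown in raffinose, seeded at OD600=0.02 in galactose medium) exposed to compounds 24 hr at 30 deg C. Growth read by BacTiter-Glo luminescence; rescue of toxicity appears as increased signal.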
Potency means the concentration at half of the fitted maximal effect.

SMILES | growth rescue (activation) | Potency
C=CCNc1nc(Nc2ccc(Cl)cc2)nc(OC)n1 |  | 35.5 µM (active)
Cn1c(=O)c2c(ncn2CC(=O)Nc2cccc(C(F)(F)F)c2)n(C)c1=O | 20.5% | 
CCN(CCCNC(=O)c1cc(Nc2ccc(OC)cc2)nc2ccccc12)c1cccc(C)c1 | 20.5% | 
O=C(NCC(c1ccc(Cl)cc1)N1CCOCC1)c1ccccc1F (centres undefined) | 1.5% | 
O=C(Cn1c(=O)n(Cc2ccccc2)c(=O)c2sc3ccccc3c21)Nc1ccccc1F | -12.3% | 
COc1ccc2ncc3c(-c4ccc(C)c(C)c4)nn(CC(=O)NC4CCCC4)c3c2c1 | 16.1% | 
CC(C)(C)NC(=O)NC(=O)COC(=O)Cc1c(F)cccc1Cl | 24.5% | 
O=C(CN1C(=O)COc2ccc(S(=O)(=O)N3CCCCCC3)cc21)N1CCN(c2cccc(C(F)(F)F)c2)CC1 | -15.3% | 
CCS(=O)(=O)N1CCc2cc(C(=O)N3CCN(c4ccccc4OC)CC3)ccc21 | -2.38% | 
COc1ccc(CCNC(=O)c2ccc3c(c2)sc2nc(-c4ccc(C)cc4)cn23)cc1OC | 19.4% | 
CCc1noc(C)c1C(=O)OCC(=O)c1ccc(NC(=O)CC(C)C)cc1 | -3.44% | 
COc1ccc(C2=NN(C(C)=O)C(c3ccccc3)C2)cc1 (centres undefined) |  | 14.1 µM (active)
COC(=O)c1ccccc1NC(=O)c1cnn(-c2ccc(F)cc2)c1-n1cccc1 | 0% | 
COc1ccc2oc(C(=O)NCC(Cc3ccccc3)N(C)C)c(C)c2c1 (centres undefined) | -16.2% | 
O=C(COC(=O)c1ccc(Cl)nc1)NCc1cccs1 | 16.7% | 
COc1ccc(C)cc1Nc1nc2ccccc2c2nnc(C)n12 | 14.7% | 
O=S(=O)(c1ccc(Br)cc1)c1nnn2c1nc(N1CCOCC1)c1sccc12 | 3.38% | 
COc1ccc(C(=O)NC(=S)NNC(=O)CCc2ccccc2)cc1 |  | 17.8 µM (active)
CCN(Cc1ccccc1)Cc1c(O)ccc2c(=O)c(-c3ccc(Cl)cc3Cl)coc12 | -19.7% | 
Cc1c(CNC2CCCCC2)c(C(=O)O)c(C)n1Cc1cccc(Cl)c1 | -1.7% | 

SMILES | growth rescue (activation) | Potency
Cc1ccccc1N(C(=O)CNC(=O)c1cccs1)C(C(=O)NC1CCCC1)c1ccncc1 (centres undefined) | -16.6% | 
CCc1cc2c(NC3CCCC3)ncnc2s1 |  | 12.6 µM (active)
CS(=O)(=O)N(CC(=O)N1CCN(c2cccc(Cl)c2)CC1)c1ccccc1 | -13.1% | 
COc1ccc(NC(=O)c2ccco2)cc1NC(=O)COc1ccc(C)c(C)c1 | 19.3% | 
CCn1c(SCC(=O)Nc2ccc3c(c2)OCCO3)nc2c(c1=O)SC(C)C2 (centres undefined) | -11.8% | 
COc1ccccc1NC(=O)c1cc(S(=O)(=O)NCCc2ccccc2)ccc1F | 26% | 
COc1ccc(N2CCN(c3cc(C)nc4nncn34)CC2)cc1 | 4.9% | 
Cc1ccc(S(=O)(=O)N2CCc3cc(C(=O)Nc4ccc(Cl)cc4C)ccc32)cc1 | 12.7% | 
CN(Cc1ccccc1)c1ncnc2onc(-c3ccc(F)cc3)c12 |  | 35.5 µM (active)
CSc1oc(-c2cccs2)nc1S(=O)(=O)c1ccc(Br)cc1 | 14.7% | 
c1ccc(Cc2c(-c3ccco3)nc3c4ccccc4ccn23)cc1 |  | 35.5 µM (active)
CCc1ccc(NC(=O)CN2CCSc3ccc(S(=O)(=O)N4CCCC4)cc32)cc1 | 15.8% | 
CCOC(=O)N1CCc2c(sc3c2C(=O)NC(c2ccccc2F)N3)C1 (centres undefined) | 15.8% | 
O=C(CSc1oc(-c2ccc(F)cc2)nc1S(=O)(=O)c1ccc(Br)cc1)NC1CCCCC1 | 11.8% | 
Cc1cccc(N2CCN(C(=O)CCn3c(=O)c4cccn4c4cccnc43)CC2C)c1 (centres undefined) | 0% | 
CCc1ccc(CN(Cc2ccco2)C(=O)COc2ccc(Cl)c(C)c2)cc1 | 6.26% | 
CCc1cccc(CC)c1NC(=O)Cn1c(=O)c(-c2cc(C)ccc2NC(C)=O)nc2ccccc21 | 11.5% | 
COc1ccccc1OCCCn1c(-c2ccc(Cl)cc2)nc2ccccc2c1=O | -6.55% | 
Cn1nnnc1SCCNCc1ccc(Cl)c(Cl)c1 | 10.9% | 
Cc1nc2ccccn2c(=O)c1NC(=O)c1c(F)cccc1F | 14.4% | 

SMILES | growth rescue (activation) | Potency
CC(C)c1cccc(-c2csc(C(O)c3ccccc3)n2)c1 (centres undefined) |  | 17.8 µM (active)
COc1ccc(C(O)c2nc(-c3ccc4c(c3)OCO4)cs2)cc1 (centres undefined) |  | 14.1 µM (active)
COc1ccc(CNc2nc(-c3ccc(Cl)cc3)cc(C(F)(F)F)n2)cc1 | 23.9% | 
Cc1ccc(NC(=O)Cc2ccc(NC(=O)N3CCCCc4ccccc43)cc2)cc1 | 16.1% | 
CCc1ccc(NC(=O)c2nn(-c3ccc(C)cc3)c(=O)n(C)c2=O)cc1 | 19% [at 9.22 µM] | 
Cc1ccc2nc(COc3ccc(NC(=O)COc4ccccc4F)cc3)cc(=O)n2c1 | -13.1% | 
CCOC(=O)c1ccccc1NC(=O)c1sc2nc(-c3ccc(F)cc3)cn2c1C | 19.9% | 
COc1cccc(C(=O)Nc2c3c(nn2-c2cccc(C)c2C)CS(=O)(=O)C3)c1OC | -20.6% | 
CCN(CCCNC(=O)Cn1ncc2c3ccccc3n(C)c2c1=O)Cc1ccccc1 | 15.9% | 
CCc1cc(C(c2ccccc2OC)N2CCOCC2)c(NC(=O)c2ccccc2)s1 (centres undefined) |  | 20 µM (active)
COc1ccc(-c2nnc(SCC(=O)Nc3ccc(C(C)C)cc3)nc2-c2ccc(OC)c(OC)c2)cc1OC | 0% | 
O=C(Cc1ccc(Cl)cc1)NCC(c1cccs1)S(=O)(=O)c1ccc(Cl)cc1 (centres undefined) | 0.548% [at 9.22 µM] | 
CCOC(=O)c1cc2c(ccn2C)n1CC(=O)N1CCC(C)CC1 |  | 35.5 µM (active)
Cc1ccc(C)c(N2CCN(c3ccc4cc(S(=O)(=O)N5CCC(C)CC5)ccc4n3)CC2)c1 | 5.06% | 
CCc1nnc(SCc2c(F)cccc2Cl)c2cc3sccc3n12 | -0.933% | 
O=C(Nc1ccc2nc(SCC(=O)N3CCCc4ccccc43)sc2c1)c1ccc(F)cc1 | 12.4% | 
COc1cccc(CNC(=O)c2ccc3c(c2)N(Cc2ccc(C(F)(F)F)cc2)C(=O)c2ccccc2S3)c1OC | 8.14% | 
C=CCOc1ccc(/C=C2/C(=O)ON=C2C)cc1OCC |  | 12.6 µM (active)
CC(C)(C)c1ccc(C(=O)NCC(c2ccc(Cl)cc2)N2CCOCC2)cc1 (centres undefined) | 0% | 
